The list is not random: actives were taken first. Their share in the collection is about 18%.
DT40 TDP1 no CPT = qHTS for Inhibitors of human tyrosyl-DNA phosphodiesterase 1 (TDP1): qHTS in cells in absence of CPT | DT40 Tdp1-/- hTDP1 cells, no CPT, ATP luminescence, 48 h | Potency, µM (top dose mostly 46.2 µM), without a hit: at the highest dose activity change, negative = growth inhibition, actives largely listed as inhibitors | 420,000 compounds, 15% hits | AID 686978, 2013; also: nearly all actives have a fitted effect of over 55% in size
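Stably hTDP1-transfected Tdp1-null chicken DT40 cells were treated with library compounds minus camptothecin and grown for at least 48 hr at 37 °C, after which cellular ATP was quantified by luminescence.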
TDP1 block = qHTS Assay for Inhibitors of Tyrosyl-DNA Phosphodiesterase (TDP1) | Tyrosyl-DNA phosphodiesterase 1 (Homo sapiens), Q9NUW8 | recombinant TDP1, AlphaScreen DNA substrate cleavage | Potency, µM (series often up to 130 µM), without a hit: at the top dose activity change, negative = inhibition, usual class: inhibitors | 350,000 compounds, 0.28% hits | AID 485290, 2010; also: nearly all actives have a fitted effect of over 40% in size
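Recombinant human Tdp1 (E. coli-expressed, 1 nM final) preincubated with compounds 15 min at room temperature, then 5'-biotin/3'-phosphotyrosine-FITC DNA substrate (15 nM final) added for 5 min. AlphaScreen beads (10 ug/ml final) added 10 min; cleavage lowers signal.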
PLK1 PBD block = qHTS for Inhibitors of PLK1-PDB (polo-like kinase 1 - polo-box domain): Primary Screen. Serine/threonine-protein kinase PLK1 (Homo sapiens), P53350. Plk1 PBD binding of FITC phosphopeptide, fluorescence polarization. Potency, µM, inactives show max response, negative = inhibition, hits mostly inhibitors. 360,000 compounds, 2.8% hits. AID 720504, 2013; also: series mostly up to about 57 µM; nearly all actives have a fitted effect of over 65% in size
TDP1 cell CPT = qHTS for Inhibitors of human tyrosyl-DNA phosphodiesterase 1 (TDP1): qHTS in cells in presence of CPT | chicken DT40 Tdp1-/-;hTDP1 cells + 20 nM CPT, ATP luminescence, 48 h | Potency, µM (series often up to 46.2 µM), inactives show top-dose activity change, negative = growth inhibition, hits mostly inhibitors | 420,000 compounds, 12% hits | AID 686979, 2013; also: nearly all actives have a fitted effect of over 55% in size
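Chicken DT40 Tdp1-/- cells stably complemented with human TDP1 were seeded at 400 cells/well in medium containing 20 nM camptothecin, exposed to pin-transferred compounds, and grown at 37 °C for at least 48 hr. Viability was read as ATP luminescence.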
KAT2A inh = qHTS Assay for Inhibitors of GCN5L2 | GCN5L2 HAT assay, ThioGlo1 CoA-SH fluorescence | Potency, µM (doses to about 58.9 µM), for the others: at the top dose activity change, negative = inhibition, usual class: inhibitors | 390,000 compounds, 0.21% hits
Target sequence (Q92830 whole entry, looked up): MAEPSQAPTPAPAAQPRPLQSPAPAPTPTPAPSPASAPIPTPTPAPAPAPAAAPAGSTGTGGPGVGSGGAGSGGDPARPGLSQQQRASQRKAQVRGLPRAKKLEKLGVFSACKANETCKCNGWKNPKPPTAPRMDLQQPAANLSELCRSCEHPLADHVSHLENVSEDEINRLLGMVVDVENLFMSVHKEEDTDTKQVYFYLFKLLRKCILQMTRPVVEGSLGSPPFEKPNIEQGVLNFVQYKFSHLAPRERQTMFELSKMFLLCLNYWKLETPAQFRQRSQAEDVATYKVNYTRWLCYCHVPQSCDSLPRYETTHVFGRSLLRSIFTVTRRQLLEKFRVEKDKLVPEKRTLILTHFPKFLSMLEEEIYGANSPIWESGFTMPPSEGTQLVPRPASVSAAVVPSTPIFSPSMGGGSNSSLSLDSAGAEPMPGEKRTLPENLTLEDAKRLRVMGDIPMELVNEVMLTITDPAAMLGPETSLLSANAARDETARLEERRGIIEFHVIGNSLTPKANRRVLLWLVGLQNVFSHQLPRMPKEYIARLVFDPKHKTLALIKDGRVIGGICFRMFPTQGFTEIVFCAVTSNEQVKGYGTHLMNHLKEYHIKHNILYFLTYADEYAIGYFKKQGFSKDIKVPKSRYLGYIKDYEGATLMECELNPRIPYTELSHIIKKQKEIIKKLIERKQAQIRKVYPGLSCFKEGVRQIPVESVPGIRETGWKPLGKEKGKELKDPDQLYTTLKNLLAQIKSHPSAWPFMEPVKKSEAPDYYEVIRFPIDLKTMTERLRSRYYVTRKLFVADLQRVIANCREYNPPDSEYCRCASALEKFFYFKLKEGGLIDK
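Preincubate 20nM GCN5L2 with compound 15 min, RT → add 50uM ThioGlo1 + 75uM H3(1-25) + 70uM acetyl-CoA → read fluorescence 0 and 20 min. Primary qHTS; fluorescent artifacts likely.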
VDR inh = Inhibitors of the vitamin D receptor (VDR): qHTS; VDR-SRC2-3 peptide fluorescence polarization, 2 h; Potency, µM, for inactives: max response, negative = inhibition, most hits filed as inhibitors; AID 504847, 2011; 400,000 compounds, 0.93% hits
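Reagent solutions, kept cold and dark, are dispensed first; compounds are then pinned in at 23 nl, plates briefly spun, and incubated 2 h at ambient temperature. Inhibition of VDR–SRC2-3 peptide binding is read by fluorescence polarization.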
* marks the source's active call; other numbers are inactive results; [ ] = remark or other dose. Calls follow the shape of the dose curve; as a rule, active = well fitted curve in the direction sought with a large enough effect; inconclusive = small, poorly fitted or top-dose-only effect, or another doubt; inactive = no such curve, though single readings can be large; an effect the other way counts as inactive or inconclusive. % is scaled to controls: 0 for no effect and ±100 for the full control effect; potency is read from the fitted curve at half-maximal effect.

For COc1cccc(C2c3c(-c4ccccc4O)n[nH]c3C(=O)N2Cc2cccnc2)c1 (stereo unspecified) the results were DT40 TDP1 no CPT inconclusive, TDP1 block 7.0%, TDP1 cell CPT inconclusive, KAT2A inh -5.3% and VDR inh 7.2%.
`Cc1ccc(-n2nnnc2C(=Cc2ccc(N(C)C)cc2)c2nnnn2-c2ccc(C)cc2)cc1` gave DT40 TDP1 no CPT -28.5%, TDP1 block -2.9%, PLK1 PBD block -20.6%, TDP1 cell CPT inconclusive, KAT2A inh -11.3% and VDR inh 19.9%.
`Oc1ccc(C[C@H]2CN([C@@H](Cc3ccccc3)CN3CCCC3CN3C(=S)NC[C@@H]3Cc3ccccc3)C(=S)N2CCc2ccccc2)cc1` (stereo partly specified) gave DT40 TDP1 no CPT 16.4µM*, PLK1 PBD block 3.0% and TDP1 cell CPT 20.6µM*.
C[C@H](CO)N1C[C@H](C)[C@@H](CN(C)S(=O)(=O)c2ccc(F)cc2)Oc2ccc(NC(=O)Nc3ccccc3)cc2C1=O was read as DT40 TDP1 no CPT 14.6µM*, TDP1 block 0.1%, PLK1 PBD block -3.1%, TDP1 cell CPT inconclusive, KAT2A inh -5.4% and VDR inh -16.3%.
`O=C(NCc1ccccn1)C(=O)C1C(=O)Nc2ccccc21` (stereo unspecified) gave DT40 TDP1 no CPT -13.9%, TDP1 block 5.0%, PLK1 PBD block -5.1%, TDP1 cell CPT -13.4%, KAT2A inh -11.4% and VDR inh -24.3%.
CCn1c(N2CCN(CC(=O)c3ccc(OC)cc3)CC2)nc2ccccc21 was read as DT40 TDP1 no CPT -14.3%, TDP1 block 5.9%, PLK1 PBD block -10.8%, TDP1 cell CPT -6.4%, KAT2A inh -4.2% and VDR inh 13.8%.
For COc1ccc(NC(=O)CCCNC(=O)c2ccc(Cl)cc2)cc1S(=O)(=O)N1CCCCC1 the results were DT40 TDP1 no CPT 20.6µM*, PLK1 PBD block 2.3%, TDP1 cell CPT inconclusive and VDR inh -3.9%.
Screening CCCCN(C=O)c1c(CC)nc2ccc(C(=O)N3CCN(c4ccccc4)CC3)cn12 returned DT40 TDP1 no CPT inconclusive, PLK1 PBD block 1.7% and TDP1 cell CPT inconclusive.
COc1ccc(C2NCCc3c2[nH]c2ccccc32)cc1CN1CCc2cc(OC)c(OC)cc2C1C (stereo unspecified) was read as DT40 TDP1 no CPT 18.4µM*, PLK1 PBD block -6.9%, TDP1 cell CPT inconclusive, KAT2A inh -29.0% and VDR inh -12.4%.
Screening CC1=CS(=O)(=O)CC1Sc1nc2ccccc2[nH]1 (stereo unspecified) returned DT40 TDP1 no CPT 4.6%, TDP1 block 4.7%, PLK1 PBD block -6.3%, TDP1 cell CPT 11.9%, KAT2A inh 0.6% and VDR inh 4.9%.
`COc1ccc(-c2csc(NC(=O)c3ccc(C(C)(C)C)cc3)c2C(=O)O)cc1` gave DT40 TDP1 no CPT 3.26µM*, PLK1 PBD block inconclusive, TDP1 cell CPT 3.66µM* and VDR inh inconclusive.
For COc1ccc(NC(=O)CS(=O)(=O)Cc2nc(-c3ccc(C)cc3)oc2C)cc1 the results were DT40 TDP1 no CPT -2.4%, TDP1 block 1.8%, PLK1 PBD block -12.7%, TDP1 cell CPT -18.3%, KAT2A inh -1.5% and VDR inh 6.8%.
COc1ccc2nc(SC(C(=O)c3ccccc3)c3ccccc3)nc(C)c2c1 (stereo unspecified) was read as DT40 TDP1 no CPT inconclusive, TDP1 block -3.0%, PLK1 PBD block -16.1%, TDP1 cell CPT 23.1µM*, KAT2A inh -8.4% and VDR inh 8.8%.
For COc1ccc(CNCc2ccc3ccccc3c2)c(OC)c1 the results were DT40 TDP1 no CPT 16.4µM*, TDP1 block 4.6%, PLK1 PBD block -6.1%, TDP1 cell CPT 16.4µM*, KAT2A inh 0.3% and VDR inh 6.9%.
CCc1nn(CC(=O)N(CC)Cc2ccccc2)c(=O)c2cc3occc3n12 was read as DT40 TDP1 no CPT 16.4µM*, TDP1 block 2.5%, TDP1 cell CPT 23.1µM*, KAT2A inh 0.5% and VDR inh -2.9%.
`COc1ccc(C(=O)C[C@@H]2OC[C@H](C)N2S(=O)(=O)c2ccc(C)cc2)cc1OC` gave DT40 TDP1 no CPT 18.4µM*, PLK1 PBD block -10.1% and TDP1 cell CPT inconclusive.
O=C(Nc1ccccc1)c1cc(-c2ccccc2Cl)no1 was read as DT40 TDP1 no CPT 16.4µM*, TDP1 block 2.1%, PLK1 PBD block 3.77µM*, TDP1 cell CPT 16.4µM*, KAT2A inh -3.1% and VDR inh inconclusive.
COC(=O)[C@@H](NC(=O)N1CCc2nc(-c3ccc(OC)cc3C)c3c(c2C1)CO[C@@H](c1ccccc1)C3)C(C)C was read as TDP1 block 4.7%[12.3 µM].
`Cc1cc2cc(CN(CCN(C)C)C(=S)NCc3ccco3)c(=O)[nH]c2cc1C` gave DT40 TDP1 no CPT 13µM*, TDP1 block 1.2%, PLK1 PBD block -12.2%, TDP1 cell CPT inconclusive, KAT2A inh -5.0% and VDR inh 16.1%.
COc1ccccc1-c1noc(CCCC(=O)Nc2cc(C)ccc2C)n1 was read as DT40 TDP1 no CPT inconclusive, TDP1 block 6.1%, TDP1 cell CPT inconclusive, KAT2A inh -17.7% and VDR inh 14.6%.
CC(=O)Nc1ccc(Nc2ncnc3c2cnn3C)cc1 was read as DT40 TDP1 no CPT inconclusive, TDP1 block 10.4%, TDP1 cell CPT 16.4µM*, KAT2A inh 2.5% and VDR inh 18.1%.
`CN(Cc1cnc2nc(N)nc(N)c2n1)c1ccc(C(=O)NC(CCC(=O)O)C(=O)O)cc1C(F)(F)F` (stereo unspecified) gave DT40 TDP1 no CPT 0.184µM*, PLK1 PBD block -6.5%, TDP1 cell CPT 0.0291µM* and VDR inh 22.2%.
O=C(COC(=O)c1ccc(O)cc1)NC1CCCCCCC1 was read as DT40 TDP1 no CPT inconclusive, PLK1 PBD block -4.8% and TDP1 cell CPT -13.9%.
For COC(=O)[C@]12CCCCC=C1N(CCc1ccc(OC)c(OC)c1)C(=O)[C@H](CC(=O)N1CCN(C(=O)C3CC3)CC1)C2 the results were DT40 TDP1 no CPT -26.2%, PLK1 PBD block -4.7% and TDP1 cell CPT -24.1%.
`COc1ccc(OCCn2cc(/C=N/NC(=O)c3ccncc3)c3ccccc32)cc1` gave DT40 TDP1 no CPT -8.2%, TDP1 block 8.2%, PLK1 PBD block 3.8%, TDP1 cell CPT -1.7%, KAT2A inh -5.4% and VDR inh -5.3%.
Screening COc1ccc(C2C(C(=O)c3ccco3)=C(O)C(=O)N2CC2CCCO2)cc1OC (stereo unspecified) returned DT40 TDP1 no CPT inconclusive, PLK1 PBD block -12.8%, TDP1 cell CPT 4.6%, KAT2A inh -8.6% and VDR inh 14.9%.

Screens: PubChem, National Center for Advancing Translational Sciences (NCATS)
